Here are results for eleven sequences from article PMC7862700, “An all-to-all approach to the identification of sequence-specific readers for epigenetic DNA modifications on cytosine”.

Experiment in all cases: DAPPL (digital affinity profiling via proximity ligation, sequencing); 10 mM Tris-HCl pH 7.5, 50 mM NaCl, 1 mM DTT, 4% glycerol, room temperature, 30 min; GST-TFs on glutathione beads, 16-mer random dsDNA library, 0.1% formaldehyde crosslink after washing; high values mean tight binding
Details in all cases: protein: recombinant; tags: N-terminal GST; dsDNA, one strand shown

Assay [1] has as its target T1, FLI1 (Homo sapiens, UniProt Q01543 1-452).
T1 sequence: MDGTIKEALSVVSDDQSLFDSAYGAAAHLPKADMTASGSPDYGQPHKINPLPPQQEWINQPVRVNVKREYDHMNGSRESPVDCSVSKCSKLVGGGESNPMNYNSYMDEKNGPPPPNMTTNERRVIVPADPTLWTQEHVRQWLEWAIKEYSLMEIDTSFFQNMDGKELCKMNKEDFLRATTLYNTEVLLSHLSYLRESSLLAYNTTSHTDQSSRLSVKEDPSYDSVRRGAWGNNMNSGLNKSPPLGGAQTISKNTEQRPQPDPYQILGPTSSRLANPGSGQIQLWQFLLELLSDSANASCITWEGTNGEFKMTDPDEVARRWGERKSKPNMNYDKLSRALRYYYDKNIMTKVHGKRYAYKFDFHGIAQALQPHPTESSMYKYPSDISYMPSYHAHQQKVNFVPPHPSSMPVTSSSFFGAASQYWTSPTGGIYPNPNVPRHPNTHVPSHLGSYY
The method in brief:
(§1)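 Human transcription factors carrying a GST fusion were produced in yeast, bound to glutathione beads, tagged with DNA barcodes and pooled together with a tag-only sample. Each pool was held with 200 nmole of a random double-stranded 16-mer DNA library in Tris/NaCl/DTT/glycerol buffer for 30 min at room temperature, then washed, crosslinked in 0.1% formaldehyde, proximity-ligated with BsaI/T4 ligase (1 h, 37 °C), PCR-amplified and sequenced on an Illumina NextSeq500. Binding signal is the read frequency of each hexamer for a given factor divided by its frequency in the tag-only sample.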

The target in assay [2] is T2, GABPA (Homo sapiens, UniProt Q06546 1-454).
T2 sequence: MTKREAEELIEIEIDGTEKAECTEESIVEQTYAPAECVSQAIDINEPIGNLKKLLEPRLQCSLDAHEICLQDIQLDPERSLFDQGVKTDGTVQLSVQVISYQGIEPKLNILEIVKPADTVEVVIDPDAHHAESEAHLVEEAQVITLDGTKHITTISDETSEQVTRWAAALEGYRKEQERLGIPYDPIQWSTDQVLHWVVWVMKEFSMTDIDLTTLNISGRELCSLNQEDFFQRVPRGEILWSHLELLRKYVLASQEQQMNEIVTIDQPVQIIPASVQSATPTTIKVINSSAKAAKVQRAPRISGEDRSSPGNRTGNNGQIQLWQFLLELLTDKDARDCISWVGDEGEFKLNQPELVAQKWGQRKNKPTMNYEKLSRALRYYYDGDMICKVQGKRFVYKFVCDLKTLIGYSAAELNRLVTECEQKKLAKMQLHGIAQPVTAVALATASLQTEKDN
Put shortly:
as §1

For assay [3], the target named is T3, ERG (Homo sapiens, UniProt P11308 1-479).
T3 sequence: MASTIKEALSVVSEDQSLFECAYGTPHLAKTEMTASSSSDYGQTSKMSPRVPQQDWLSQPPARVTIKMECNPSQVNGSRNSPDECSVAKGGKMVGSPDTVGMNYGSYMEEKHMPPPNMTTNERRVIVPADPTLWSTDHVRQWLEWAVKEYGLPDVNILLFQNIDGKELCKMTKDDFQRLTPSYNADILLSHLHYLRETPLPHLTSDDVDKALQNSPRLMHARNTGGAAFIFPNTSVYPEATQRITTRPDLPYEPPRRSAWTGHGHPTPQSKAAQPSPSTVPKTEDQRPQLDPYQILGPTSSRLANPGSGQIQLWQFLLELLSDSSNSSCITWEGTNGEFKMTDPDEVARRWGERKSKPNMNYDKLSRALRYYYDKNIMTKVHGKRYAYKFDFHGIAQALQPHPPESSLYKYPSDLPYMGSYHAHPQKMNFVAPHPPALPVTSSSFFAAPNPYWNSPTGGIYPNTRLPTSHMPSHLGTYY
The method in brief: as §1

Assay [4] has as its target ELF1 (Homo sapiens, UniProt P32519 1-619). The method in brief: as §1
For assay [5], the target named is T4, EHF (Homo sapiens, UniProt Q9NZC4 1-300).
T4 sequence: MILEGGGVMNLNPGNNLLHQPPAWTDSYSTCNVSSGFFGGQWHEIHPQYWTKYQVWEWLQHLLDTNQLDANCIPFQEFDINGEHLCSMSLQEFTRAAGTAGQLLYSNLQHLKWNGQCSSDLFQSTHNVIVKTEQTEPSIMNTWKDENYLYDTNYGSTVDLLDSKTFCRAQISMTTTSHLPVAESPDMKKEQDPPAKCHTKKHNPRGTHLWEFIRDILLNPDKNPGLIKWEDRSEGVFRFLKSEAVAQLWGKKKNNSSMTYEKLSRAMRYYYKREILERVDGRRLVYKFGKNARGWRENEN
Put shortly: as §1

In assay [6] the target is SPI1 (Homo sapiens, UniProt P17947 1-270). The method in brief:
as §1

Assay [7] has as its target SPIB (Homo sapiens, UniProt Q01892 1-262). Put shortly:
as §1

Assay [8] concerns the target T5, ELK3 (Homo sapiens, UniProt P41970 1-407).
T5 sequence: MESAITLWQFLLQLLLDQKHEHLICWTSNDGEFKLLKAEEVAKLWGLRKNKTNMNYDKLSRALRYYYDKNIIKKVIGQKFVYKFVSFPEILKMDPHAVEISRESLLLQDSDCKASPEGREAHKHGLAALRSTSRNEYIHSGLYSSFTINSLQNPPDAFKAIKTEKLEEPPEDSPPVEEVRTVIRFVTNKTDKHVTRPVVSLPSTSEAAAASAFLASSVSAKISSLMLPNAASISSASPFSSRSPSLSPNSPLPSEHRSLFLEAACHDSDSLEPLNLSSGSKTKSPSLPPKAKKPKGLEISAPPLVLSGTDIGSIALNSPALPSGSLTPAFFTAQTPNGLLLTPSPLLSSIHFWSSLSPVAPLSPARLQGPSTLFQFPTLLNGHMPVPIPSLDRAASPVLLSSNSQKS
The method in brief: as §1

In assay [9] the target is T6, ELK1 (Homo sapiens, UniProt P19419 1-428).
T6 sequence: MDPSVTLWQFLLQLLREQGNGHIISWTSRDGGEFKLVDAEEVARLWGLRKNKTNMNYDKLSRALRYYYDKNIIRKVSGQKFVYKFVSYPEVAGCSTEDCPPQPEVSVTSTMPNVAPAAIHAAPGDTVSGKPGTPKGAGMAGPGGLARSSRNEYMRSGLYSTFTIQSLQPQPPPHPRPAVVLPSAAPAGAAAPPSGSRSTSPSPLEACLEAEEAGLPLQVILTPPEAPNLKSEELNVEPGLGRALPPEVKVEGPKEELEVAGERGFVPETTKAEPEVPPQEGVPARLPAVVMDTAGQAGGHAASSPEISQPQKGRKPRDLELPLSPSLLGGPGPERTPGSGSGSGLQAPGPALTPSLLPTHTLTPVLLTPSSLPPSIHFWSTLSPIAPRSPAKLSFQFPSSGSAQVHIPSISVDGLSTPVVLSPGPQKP
The method in brief: as §1

SPIB, sequence (Q01892 whole entry): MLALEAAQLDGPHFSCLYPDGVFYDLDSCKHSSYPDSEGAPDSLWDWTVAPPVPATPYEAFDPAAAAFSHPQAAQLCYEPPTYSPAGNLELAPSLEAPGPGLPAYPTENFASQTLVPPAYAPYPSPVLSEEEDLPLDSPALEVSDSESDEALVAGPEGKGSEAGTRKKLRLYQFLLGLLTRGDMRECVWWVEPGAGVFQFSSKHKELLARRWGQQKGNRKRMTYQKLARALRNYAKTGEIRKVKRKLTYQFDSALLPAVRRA
ELF1, sequence (P32519 whole entry): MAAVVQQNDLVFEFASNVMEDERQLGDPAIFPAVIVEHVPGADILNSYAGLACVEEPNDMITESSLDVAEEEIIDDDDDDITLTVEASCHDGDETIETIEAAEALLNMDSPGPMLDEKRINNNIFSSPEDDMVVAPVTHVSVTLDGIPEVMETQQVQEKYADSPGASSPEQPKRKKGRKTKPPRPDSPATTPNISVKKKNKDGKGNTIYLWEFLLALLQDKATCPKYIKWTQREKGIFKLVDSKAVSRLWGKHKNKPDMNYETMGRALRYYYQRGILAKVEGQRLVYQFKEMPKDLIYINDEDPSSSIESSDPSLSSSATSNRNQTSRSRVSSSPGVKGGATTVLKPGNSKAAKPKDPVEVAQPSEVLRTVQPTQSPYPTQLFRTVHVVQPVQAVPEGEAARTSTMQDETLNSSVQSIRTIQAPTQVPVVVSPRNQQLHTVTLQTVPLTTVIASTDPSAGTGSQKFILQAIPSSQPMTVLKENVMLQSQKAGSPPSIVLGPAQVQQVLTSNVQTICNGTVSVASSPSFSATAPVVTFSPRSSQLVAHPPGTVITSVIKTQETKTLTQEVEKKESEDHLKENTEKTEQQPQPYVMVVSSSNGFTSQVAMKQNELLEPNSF

With TCATTA, the binding signal in assay [1] was 1.12 fold enrichment (6-mer frequency, TF over GST control); in [2] it was 1.07 fold enrichment (6-mer frequency, TF over GST control); in assay [3] it was 1.06 fold enrichment (6-mer frequency, TF over GST control); in assay [4], 1.16 fold enrichment (6-mer frequency, TF over GST control); in assay [5] it was 1.09 fold enrichment (6-mer frequency, TF over GST control); in [6], 1.12 fold enrichment (6-mer frequency, TF over GST control). Moreover, the binding signal in assay [7] is 1.16 fold enrichment (6-mer frequency, TF over GST control).
On to TTTGAG, for which the binding signal in assay [1] was 1.13 fold enrichment (6-mer frequency, TF over GST control); in assay [2], 1.28 fold enrichment (6-mer frequency, TF over GST control); in assay [3] it was 1.05 fold enrichment (6-mer frequency, TF over GST control); in assay [4], 1.13 fold enrichment (6-mer frequency, TF over GST control); in [5] it was 1.09 fold enrichment (6-mer frequency, TF over GST control); in assay [6] it was 1.16 fold enrichment (6-mer frequency, TF over GST control). For the same sequence, in assay [7], the binding signal is 1.12 fold enrichment (6-mer frequency, TF over GST control).
TAAGCG: the binding signal in assay [1] is 1.05 fold enrichment (6-mer frequency, TF over GST control); in assay [2], 1.01 fold enrichment (6-mer frequency, TF over GST control); in assay [3], 1.02 fold enrichment (6-mer frequency, TF over GST control); in assay [4] it was 1.02 fold enrichment (6-mer frequency, TF over GST control); in assay [5], 1.02 fold enrichment (6-mer frequency, TF over GST control); in assay [6], 1.03 fold enrichment (6-mer frequency, TF over GST control). Besides, the binding signal in [8] was 1.01 fold enrichment (6-mer frequency, TF over GST control).
In the case of ATGCTG, the binding signal in [1] was 1.09 fold enrichment (6-mer frequency, TF over GST control); in assay [2], 1.07 fold enrichment (6-mer frequency, TF over GST control); in assay [4] it was 1.13 fold enrichment (6-mer frequency, TF over GST control); in [5], 1.22 fold enrichment (6-mer frequency, TF over GST control); in assay [6], 1.07 fold enrichment (6-mer frequency, TF over GST control); in assay [7] it was 1.05 fold enrichment (6-mer frequency, TF over GST control).
Regarding ACGATC, the binding signal in assay [1] was 1.05 fold enrichment (6-mer frequency, TF over GST control); in assay [2], 1.17 fold enrichment (6-mer frequency, TF over GST control); in assay [3], 1.03 fold enrichment (6-mer frequency, TF over GST control); in assay [4], 1.09 fold enrichment (6-mer frequency, TF over GST control); in assay [7], 1.08 fold enrichment (6-mer frequency, TF over GST control); in assay [8], 1.1 fold enrichment (6-mer frequency, TF over GST control).
As to CATAAA, the binding signal in assay [1] was 1 fold enrichment (6-mer frequency, TF over GST control); in assay [7], 1.01 fold enrichment (6-mer frequency, TF over GST control).
For the sequence AAGGCT, the binding signal in [1] is 1.03 fold enrichment (6-mer frequency, TF over GST control); in assay [2] it was 1.12 fold enrichment (6-mer frequency, TF over GST control); in assay [4] it was 1.1 fold enrichment (6-mer frequency, TF over GST control); in [5] it was 1.02 fold enrichment (6-mer frequency, TF over GST control); in [7], 1.01 fold enrichment (6-mer frequency, TF over GST control); in [8] it was 1.1 fold enrichment (6-mer frequency, TF over GST control).
Take AGGGCT: the binding signal in [1] was 1.03 fold enrichment (6-mer frequency, TF over GST control); in assay [2] it was 1.05 fold enrichment (6-mer frequency, TF over GST control); in [3], 1.07 fold enrichment (6-mer frequency, TF over GST control); in [4] it was 1.01 fold enrichment (6-mer frequency, TF over GST control); in assay [5], 1.04 fold enrichment (6-mer frequency, TF over GST control); in assay [8] it was 1.08 fold enrichment (6-mer frequency, TF over GST control).
Take CTGTAA: the binding signal is 1.06 fold enrichment (6-mer frequency, TF over GST control) in [1]; 1.07 fold enrichment (6-mer frequency, TF over GST control) in assay [2]; 1.12 fold enrichment (6-mer frequency, TF over GST control) in assay [4]; 1.09 fold enrichment (6-mer frequency, TF over GST control) in assay [5]; 1.11 fold enrichment (6-mer frequency, TF over GST control) in assay [6]; 1.04 fold enrichment (6-mer frequency, TF over GST control) in assay [7]. For the same sequence, in assay [8], the binding signal is 1.24 fold enrichment (6-mer frequency, TF over GST control).
For TTGGCT, the binding signal in assay [1] was 1.15 fold enrichment (6-mer frequency, TF over GST control); in assay [9], 1.07 fold enrichment (6-mer frequency, TF over GST control); in assay [4], 1.13 fold enrichment (6-mer frequency, TF over GST control); in assay [5], 1.12 fold enrichment (6-mer frequency, TF over GST control); in [8], 1 fold enrichment (6-mer frequency, TF over GST control).
TGAAAA: the binding signal in assay [1] is 1.06 fold enrichment (6-mer frequency, TF over GST control); in [9] it was 1.03 fold enrichment (6-mer frequency, TF over GST control); in [4], 1.04 fold enrichment (6-mer frequency, TF over GST control); in [5] it was 1.08 fold enrichment (6-mer frequency, TF over GST control); in assay [6], 1.23 fold enrichment (6-mer frequency, TF over GST control).
